Hit rate of the full screen: of about 5,500 compounds, about 2,000 (36%) were called active. Not shown: some 18% with an inconclusive outcome. Rule as the data show it: active = normalized growth mostly below about 0.91 (no sharp cut-off); inconclusive = no clear call, values can overlap the other calls; inactive = mostly above about 0.92. This is one part of the list.
Assay: chemical genetic growth profiling, strain panel (AID 1159580);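 also: tested at 20 µM; growth read once vehicle control cultures reached saturation at 30 °C; 1 = growth at the plate median or of vehicle wells; lower values mean less growth of the strain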
Settings: growth OD

Measured: normalized growth

CC(=O)NO
inactive: S. cerevisiae deletion strains, locus YJL187C, strain SWE1, stronger effect = lower value 0.992 | S. cerevisiae deletion strains, locus YJR043C, strain POL32, stronger effect = lower value 1.07 | S. cerevisiae deletion strains, locus YJR066W, strain TOR1, stronger effect = lower value 0.993 | S. cerevisiae deletion strains, locus YKL009W, strain mrt4, stronger effect = lower value 0.989 | S. cerevisiae deletion strains, locus YKL068W, stronger effect = lower value 0.995 | S. cerevisiae deletion strains, locus YKL085W, strain MDH1 (second series), stronger effect = lower value 0.994 | S. cerevisiae deletion strains, locus YKL085W, strain MDH1, stronger effect = lower value 0.994 | S. cerevisiae deletion strains, locus YKL160W, strain elf1, stronger effect = lower value 0.961 | S. cerevisiae deletion strains, locus YKL190W, strain CNB1, stronger effect = lower value 1 | S. cerevisiae deletion strains, locus YKR001C, strain vps1, stronger effect = lower value 1.02 | S. cerevisiae deletion strains, locus YKR026C, strain gcn3, stronger effect = lower value 0.98 | S. cerevisiae deletion strains, locus YKR091W, strain srl3, stronger effect = lower value 0.985 | S. cerevisiae deletion strains, locus YLL001W, strain dnm1, stronger effect = lower value 0.922 | S. cerevisiae deletion strains, locus YLL026W, stronger effect = lower value 0.988 | S. cerevisiae deletion strains, locus YLL041C, strain sdh2, stronger effect = lower value 0.988 | S. cerevisiae deletion strains, locus YLR027C, strain aat2, stronger effect = lower value 0.981 | S. cerevisiae deletion strains, locus YLR039C, strain RIC1, stronger effect = lower value 0.711 | S. cerevisiae deletion strains, locus YLR058C, strain SHM2, stronger effect = lower value 0.988 | S. cerevisiae deletion strains, locus YLR102C, strain apc9, stronger effect = lower value 0.996 | S. cerevisiae deletion strains, locus YLR113W, strain HOG1, stronger effect = lower value 0.973 | S. cerevisiae deletion strains, locus YLR221C, strain rsa3, stronger effect = lower value 0.922 | S. cerevisiae deletion strains, locus YLR258W, strain gsy2, stronger effect = lower value 0.964 | S. cerevisiae deletion strains, locus YLR262C, strain YPT6 (second series), stronger effect = lower value 0.986 | S. cerevisiae deletion strains, locus YLR262C, strain YPT6, stronger effect = lower value 0.746 | S. cerevisiae deletion strains, locus YLR268W, strain sec22, stronger effect = lower value 0.965 | S. cerevisiae deletion strains, locus YLR320W, strain mms22, stronger effect = lower value 0.892 | S. cerevisiae deletion strains, locus YLR330W, strain CHS5, stronger effect = lower value 0.996 | S. cerevisiae deletion strains, locus YLR342W, strain FKS1 (second series), stronger effect = lower value 0.901 | S. cerevisiae deletion strains, locus YLR342W, strain FKS1, stronger effect = lower value 0.98 | S. cerevisiae deletion strains, locus YLR357W, strain rsc2, stronger effect = lower value 0.971 | S. cerevisiae deletion strains, locus YLR370C, strain arc18, stronger effect = lower value 0.949 | S. cerevisiae deletion strains, locus YLR371W, strain rom2, stronger effect = lower value 0.987 | S. cerevisiae deletion strains, locus YLR384C, strain iki3, stronger effect = lower value 0.983 | S. cerevisiae deletion strains, locus YLR418C, strain cdc73, stronger effect = lower value 0.851 | S. cerevisiae deletion strains, locus YML016C, strain PPZ1, stronger effect = lower value 0.993 | S. cerevisiae deletion strains, locus YML032C, strain rad52, stronger effect = lower value 0.951 | S. cerevisiae deletion strains, locus YML120C, strain ndi1, stronger effect = lower value 0.948 | S. cerevisiae deletion strains, locus YML124C, strain tub3, stronger effect = lower value 0.995 | S. cerevisiae deletion strains, locus YMR058W, strain fet3, stronger effect = lower value 0.988 | S. cerevisiae deletion strains, locus YMR078C, strain ctf18, stronger effect = lower value 0.991 | S. cerevisiae deletion strains, locus YMR125W, strain sto1, stronger effect = lower value 0.963 | S. cerevisiae deletion strains, locus YMR129W, stronger effect = lower value 0.99 | S. cerevisiae deletion strains, locus YMR205C, strain PFK2, stronger effect = lower value 0.951 | S. cerevisiae deletion strains, locus YMR223W, strain ubp8, stronger effect = lower value 0.968 | S. cerevisiae deletion strains, locus YMR231W, strain pep5, stronger effect = lower value 0.987 | S. cerevisiae deletion strains, locus YMR307W, strain GAS1, stronger effect = lower value 1.17 | S. cerevisiae deletion strains, locus YNL067W, strain RPL9B, stronger effect = lower value 0.949 | S. cerevisiae deletion strains, locus YNL071W, strain lat1, stronger effect = lower value 0.976 | S. cerevisiae deletion strains, locus YNL183C, strain NPR1, stronger effect = lower value 0.968 | S. cerevisiae deletion strains, locus YNL209W, strain ssb2, stronger effect = lower value 0.985 | S. cerevisiae deletion strains, locus YNL233W, strain BNI4, stronger effect = lower value 0.939 | S. cerevisiae deletion strains, locus YNL248C, strain rpa49, stronger effect = lower value 0.956 | S. cerevisiae deletion strains, locus YNL250W, strain rad50, stronger effect = lower value 0.976 | S. cerevisiae deletion strains, locus YNL271C, strain bni1, stronger effect = lower value 0.984 | S. cerevisiae deletion strains, locus YNL298W, strain CLA4, stronger effect = lower value 0.993 | S. cerevisiae deletion strains, locus YNL307C, strain MCK1, stronger effect = lower value 0.978 | S. cerevisiae deletion strains, locus YNL322C, strain KRE1 (second series), stronger effect = lower value 0.957 | S. cerevisiae deletion strains, locus YNR049C, strain mso1, stronger effect = lower value 0.977 | S. cerevisiae deletion strains, locus YNR052C, strain pop2, stronger effect = lower value 0.97 | S. cerevisiae deletion strains, locus YOL012C, strain htz1 0.899 | S. cerevisiae deletion strains, locus YOL147C, strain pex11, stronger effect = lower value 0.992 | S. cerevisiae deletion strains, locus YOR001W, strain rrp6, stronger effect = lower value 1.01 | S. cerevisiae deletion strains, locus YOR061W, strain CKA2, stronger effect = lower value 1 | S. cerevisiae deletion strains, locus YOR069W, strain VPS5, stronger effect = lower value 1.01 | S. cerevisiae deletion strains, locus YOR070C, strain gyp1, stronger effect = lower value 0.979 | S. cerevisiae deletion strains, locus YOR080W, strain dia2, stronger effect = lower value 0.977 | S. cerevisiae deletion strains, locus YOR083W, strain WHI5, stronger effect = lower value 0.962 | S. cerevisiae deletion strains, locus YOR106W, strain vam3, stronger effect = lower value 0.975 | S. cerevisiae deletion strains, locus YOR136W, strain idh2, stronger effect = lower value 0.989 | S. cerevisiae deletion strains, locus YOR144C, strain elg1, stronger effect = lower value 0.996 | S. cerevisiae deletion strains, locus YOR184W, strain ser1, stronger effect = lower value 0.974 | S. cerevisiae deletion strains, locus YOR231W, strain MKK1, stronger effect = lower value 0.992 | S. cerevisiae deletion strains, locus YOR265W, strain rbl2, stronger effect = lower value 0.986 | S. cerevisiae deletion strains, locus YOR270C, strain vph1, stronger effect = lower value 0.944 | S. cerevisiae deletion strains, locus YOR290C, strain snf2, stronger effect = lower value 0.948 | S. cerevisiae deletion strains, locus YOR316C, strain cot1, stronger effect = lower value 0.996 | S. cerevisiae deletion strains, locus YPL051W, strain arl3, stronger effect = lower value 0.985 | S. cerevisiae deletion strains, locus YPL078C, strain atp4, stronger effect = lower value 0.97 | S. cerevisiae deletion strains, locus YPL106C, strain sse1, stronger effect = lower value 0.969 | S. cerevisiae deletion strains, locus YPL240C, strain hsp82, stronger effect = lower value 0.983 | S. cerevisiae deletion strains, locus YPL256C, strain CLN2, stronger effect = lower value 0.994 | S. cerevisiae deletion strains, locus YPR119W, strain clb2, stronger effect = lower value 1 | S. cerevisiae deletion strains, locus YPR141C, strain kar3, stronger effect = lower value 1 | S. cerevisiae deletion strains, locus YPR163C, strain tif3, stronger effect = lower value 0.984 | S. cerevisiae deletion strains, locus YPR167C, strain met16, stronger effect = lower value 0.983 | S. cerevisiae deletion strains, strain wtn01, stronger effect = lower value 0.969 | S. cerevisiae strains, strain wild type, stronger effect = lower value 0.981
